High-throughput results (PubChem BioAssay)
PLC-gamma1 inh: PLC-gamma1 enzyme inhibitors, primary screen, biochemical, fluorescence, purified enzyme. 1-phosphatidylinositol 4,5-bisphosphate phosphodiesterase gamma-1 (Homo sapiens), P19174. fluorogenic substrate. inhibition, % at 12.2 µM. actives 0.84% (n = 370,000). AID 720700, 2013; in the data active = inhibition above about 9.5%
Yeast superoxide: reduction of superoxide in aged yeast, primary screen, HTS. S. cerevisiae aged cells, superoxide DHE fluorescence; stronger effect = lower value. actives 0.18% (n = 330,000). superoxide response (% of plate mean), % at 10 µM;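 active = superoxide response under a set limit, about three screen SD below normal, cut at about 65% in these data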;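 also: yeast aged for seven days with compound at 30 °C before DHE staining; 100% = average MFI of all compound-treated wells on the plate with controls excluded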
sPLA2-III inh: human group III sPLA2 inhibitors, primary screen, biochemical, QFRET, BODIPY PC-A2 liposome substrate | inhibition, % at 12.2 µM | AID 743126, 2013 | actives 0.56% (n = 370,000) | Group 3 secretory phospholipase A2 (Homo sapiens), Q9NZ20 | QFRET BODIPY PC-A2 liposome hydrolysis, fluorescence;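 active = inhibition above mean plus 3 SD of compounds lying within the high and low control bounds, cut at about 19% in these data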;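 also: 0% = median of test compound wells and 100% = no enzyme DMSO wells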
AHR activator: AHR activators, primary screen, cell-based, luminescence, luciferase reporter, human | activation, % at 5 µM | actives 2.5% (n = 320,000) | AHR-responsive luciferase reporter cells; in the data active = activation above about 47%;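 also: 0% = vehicle wells and 100% = reference agonist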
PLC-beta3 inh: human PLC-beta3 inhibitors, primary screen, biochemical, fluorescence; Purified PLC-beta3, fluorogenic substrate; 1-phosphatidylinositol 4,5-bisphosphate phosphodiesterase beta-3 (Homo sapiens), Q01970; actives 0.18% (n = 370,000); inhibition, % at 12.2 µM; in the data active = inhibition above about 11%;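 also: 0% = median of compound wells on plate and 100% = full blocker control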
Target sequence (Q01970 whole entry, looked up): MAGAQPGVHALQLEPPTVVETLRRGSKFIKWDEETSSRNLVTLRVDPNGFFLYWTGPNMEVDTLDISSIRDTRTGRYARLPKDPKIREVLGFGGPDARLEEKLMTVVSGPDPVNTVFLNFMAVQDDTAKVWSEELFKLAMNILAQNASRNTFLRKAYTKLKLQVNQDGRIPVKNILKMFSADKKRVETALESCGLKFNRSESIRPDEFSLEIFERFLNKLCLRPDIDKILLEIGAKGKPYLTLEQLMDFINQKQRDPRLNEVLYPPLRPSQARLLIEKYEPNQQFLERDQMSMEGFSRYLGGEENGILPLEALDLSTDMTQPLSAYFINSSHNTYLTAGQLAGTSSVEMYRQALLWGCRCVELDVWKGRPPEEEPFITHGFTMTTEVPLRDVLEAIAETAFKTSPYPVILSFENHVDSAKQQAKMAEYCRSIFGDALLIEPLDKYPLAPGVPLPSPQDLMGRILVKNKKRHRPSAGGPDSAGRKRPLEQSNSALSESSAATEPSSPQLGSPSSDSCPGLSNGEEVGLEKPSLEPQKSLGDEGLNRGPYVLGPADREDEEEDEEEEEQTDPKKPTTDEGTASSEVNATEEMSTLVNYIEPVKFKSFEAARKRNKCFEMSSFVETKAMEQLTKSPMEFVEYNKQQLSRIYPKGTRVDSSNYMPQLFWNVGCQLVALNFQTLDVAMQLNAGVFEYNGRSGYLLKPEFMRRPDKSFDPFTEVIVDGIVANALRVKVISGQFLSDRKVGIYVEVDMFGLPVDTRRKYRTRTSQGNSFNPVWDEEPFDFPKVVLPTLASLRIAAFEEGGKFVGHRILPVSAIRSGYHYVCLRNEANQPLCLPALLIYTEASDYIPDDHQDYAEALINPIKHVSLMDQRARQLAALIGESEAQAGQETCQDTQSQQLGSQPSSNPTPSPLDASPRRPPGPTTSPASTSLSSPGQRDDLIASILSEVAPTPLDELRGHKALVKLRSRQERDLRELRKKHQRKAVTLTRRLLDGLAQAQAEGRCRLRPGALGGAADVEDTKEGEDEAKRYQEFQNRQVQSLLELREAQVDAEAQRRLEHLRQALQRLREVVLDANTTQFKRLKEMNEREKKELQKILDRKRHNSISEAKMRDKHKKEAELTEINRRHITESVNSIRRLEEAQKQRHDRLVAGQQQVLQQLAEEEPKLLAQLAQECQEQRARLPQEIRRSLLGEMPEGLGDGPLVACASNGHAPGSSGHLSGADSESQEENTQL
HIF act: HIF pathway transcriptional activators, primary screen, cell-based, U2OS HRE-luciferase, luminescence; U2OS HRE-luciferase reporter; normalized: DMSO 0%, desferrioxamine 100%; activation, % at 7.5 µM (by protocol); actives 0.32% (n = 300,000);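 active = mean activation of at least 10% of the iron chelator positive control signal, with at least half of replicates also reaching 10%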
* hit, by the source's call; i = inactive; x = no result given. This is a sample that favours compounds with a hit; in the whole collection about 3.9% have one here.

SMILES | PLC-gamma1 inh | Yeast superoxide | sPLA2-III inh | AHR activator | PLC-beta3 inh | HIF act
CCN(CC)CCOc1ccc2c(c1)C(=NO)c1cc(OCCN(CC)CC)ccc1-2 | 5.9 | 91.7 | -10.4 | 1.0 | 4.8 | 61.6*
COc1cc(C2CC=C(C(=O)O)C(c3ccccc3F)N2S(=O)(=O)c2ccc(C)cc2)cc(OC)c1OC (configuration not stated) | 2.0 | x | -3.3 | x | 2.0 | x
COC(=O)[C@]12C[C@H](CC(=O)NCc3cccc4ccccc34)C(=O)N(Cc3ccc(Cl)cc3Cl)C1=C[C@H](C1CCCC1)O[C@@H]2C | -1.1 | x | -7.7 | x | -0.5 | x
CC(=O)N(/N=C1\Sc2ccccc2C1=O)c1cccc(C)c1 | -3.5 | 104.7 | -0.9 | 76.5* | -4.7 | 4.3
O=C(O)c1cc(-c2ccc(/C=N/Nc3ccc(Cl)cc3)o2)ccc1Cl | -88.2 | 111.3 | -8.1 | 70.7* | -143.0 | -0.2
O=C(Nc1nc2ccccc2[nH]1)c1ccccc1O | -58.2 | 103.4 | -1.4 | 26.5 | -75.9 | 5.6
C/C(=N\NC(=O)c1cc2c(s1)CCC(C)C2)c1ccncc1 (configuration not stated) | -3.0 | 103.6 | 10.8 | 55.9* | -8.2 | 0.3
COc1ccc(C2=CSC(/N=C/c3ccc(F)cc3)=NN2)cc1 | -13.9 | 101.3 | 10.7 | 69.8* | -18.6 | x
O=C(N/N=C1\SCC(=O)N1CCc1ccccc1)c1cccs1 | 4.7 | 112.6 | 8.1 | 51.1* | -0.3 | 0.0
CCN(CC)S(=O)(=O)c1ccc(C(=O)Nc2cc3oc4ccccc4c3cc2OC)cc1 | -0.6 | 94.5 | -6.4 | 51.4* | -5.1 | -0.3
COc1ccc(OC)c(CN2CCCC(C(=O)N3CCCCC3)C2)c1 (configuration not stated) | 1.0 | 107.0 | -1.2 | -1.6 | 5.0 | -0.1
Cc1ccc2cccc(NS(=O)(=O)c3ccccc3)c2n1 | -48.4 | 86.5 | -13.0 | 71.2* | -52.0 | 2.8
COc1ccc(OC)c(Nc2nc(NCc3ccco3)nc(N)c2[N+](=O)[O-])c1 | -0.8 | 69.9 | 1.3 | 61.6* | -5.3 | 0.2
COc1ccc(/C=C/C(=O)NC(=S)NNC(=O)Cc2cccs2)cc1 | -29.0 | 58.4* | 13.6 | 6.0 | -32.8 | 0.2
Brc1ccc(-c2cnc(-c3cccs3)o2)cc1 | -58.9 | 110.3 | -8.7 | 65.8* | -76.8 | 4.3
COc1ccc(C2=NN(C(=O)CSc3nc4ncc(Cl)cc4[nH]3)C(c3ccco3)C2)cc1 (configuration not stated) | 1.6 | 106.4 | -25.1 | 47.2* | -5.2 | 0.0
O=C(CSc1nc2ccccc2o1)NCc1ccc2c(c1)OCO2 | -1.6 | 93.9 | -19.1 | 69.9* | 0.4 | 1.9
O=C(c1ccc(Cl)c(Cl)c1)N1CCC(=O)N(C(COCc2ccc(Cl)cc2)Cc2ccccc2)CC1 (configuration not stated) | 12.1* | 106.7 | -8.2 | 7.2 | 5.2 | -2.0
O=C1Nc2ccccc2O/C1=C\c1c(F)cccc1Cl | -467.7 | 120.8 | -8.0 | 49.1* | i | 0.6
O=c1cc(CSc2nnc(Nc3ccccc3)s2)nc2sccn12 | -14.7 | 112.5 | -1.2 | 56.6* | -22.2 | x
CCOC(=O)CNC(=O)CSc1nnc(-c2cccs2)o1 | 2.0 | x | 15.2 | x | -7.0 | x
COc1cc(N/C(N)=N/c2nc(C)cc(C)n2)c(OC)cc1Cl | -1.3 | 91.0 | -4.6 | 53.9* | 1.8 | 0.1
N#Cc1cn(CCOc2ccccc2F)c2ccccc12 | 4.8 | 102.3 | -22.7 | 48.7* | -1.0 | 1.6
O=C(NCCc1ccccc1)OCc1cn(Cc2ccccc2Cl)nn1 | -3.6 | x | -2.7 | x | -1.1 | x
CCc1ccc2[nH]c3nc(C)cc(C)c3c(=O)c2c1 | -80.8 | 110.6 | 8.3 | 47.5* | -83.9 | 2.9
SMILES | PLC-gamma1 inh | Yeast superoxide | sPLA2-III inh | AHR activator | PLC-beta3 inh | HIF act
O=C(N/N=C\c1ccccc1)c1cccc(C(=O)N/N=C\c2ccccc2)n1 | -6.6 | 89.5 | -3.7 | 70.5* | -14.5 | -0.6
C=CCc1c(C)nc(-c2ccccc2)nc1N/N=C(\C)c1ccc(N)cc1 | 1.1 | 89.3 | 8.8 | 51.0* | 0.0 | 2.5
CCN(CC)C(=O)CC[C@H]1CC[C@]2(CCCN(Cc3ccncc3)C2)O1 | -1.9 | x | 2.3 | x | 1.0 | x
COC(=O)C1=C(C)N(Cc2ccccc2C(F)(F)F)C(=NCc2ccc(OC)cc2)NC1c1ccc(C(F)(F)F)cc1 (configuration not stated) | 1.3 | x | 0.4 | x | 0.8 | x
COCc1cc(=O)n2[nH]c(-c3ccccc3)cc2n1 | -23.2 | 104.3 | 8.4 | 33.2 | -30.5 | 0.4
COC(=O)c1cccc(NC(=O)Cn2cnc3c2c(=O)n(C)c(=O)n3C)c1 | 1.1 | 119.2 | 2.3 | 0.6 | 4.7 | 1.2
COc1ccc(-c2nc3c(Br)c(N)c(Br)cc3o2)cc1 | x | 104.6 | x | 48.6* | x | x
COc1ccc(C(=O)NC(C)c2ccc(-n3ccnc3)cc2)cc1[N+](=O)[O-] (configuration not stated) | 1.5 | 106.8 | 0.6 | 9.1 | -2.5 | 0.0
O=C(Nc1nc(-c2cccs2)c(-c2ccccc2)s1)c1ccco1 | -24.7 | 108.9 | 1.2 | 14.5 | -35.2 | -0.1
COc1ccc(-c2nc(NC(=O)Cn3c(=O)oc4ccccc43)sc2C)cc1 | -2.7 | 119.2 | 6.1 | 69.8* | -4.4 | -0.5
Fc1cccc(Cl)c1/C=C/c1cnc2ccccc2n1 | -46.4 | 100.4 | 5.2 | 66.5* | -69.9 | 2.1
O=C(CN(c1cccc([N+](=O)[O-])c1)S(=O)(=O)c1ccccc1)N1CCCCC1 | 0.7 | 107.7 | 0.7 | -1.8 | -8.0 | 0.4
N#Cc1ccccc1NC(=O)CNc1ccc(Cl)c(C(F)(F)F)c1 | -2.1 | 97.8 | 3.3 | 65.0* | 1.6 | 0.4
O=C(CS(=O)(=O)c1ccccc1)Nc1ccc(N2CCOCC2)cc1 | -2.3 | 115.1 | 2.4 | 3.8 | -4.4 | 19.9*
O=C(CNc1nnnn1-c1ccccc1)N1CCCC1 | -0.2 | x | 2.1 | x | -0.2 | x
Cc1nn(-c2ccccc2)c(Cl)c1/C=N\NC(=O)c1cncc(Br)c1 | -3.2 | 101.0 | 6.8 | 42.5 | 2.0 | 2.0
O=C(NNc1nc2ccccc2s1)c1ccccc1F | -0.3 | 90.7 | 10.8 | 16.3 | -1.4 | 0.5
O=S(=O)(NC1Cc2ccccc2C1)c1ccccc1 | 0.5 | 96.5 | -9.6 | x | -5.9 | -0.1
COCCn1c(SCC(=O)Nc2ccccc2OC)nc2ccccc2c1=O | 0.5 | 97.6 | 6.5 | 3.5 | -7.4 | 0.6
COC(=O)c1cc2c(c3c4cc(OC)ccc4n(S(=O)(=O)c4cccc(C)c4)c13)C(=O)N(C)C2 | -41.4 | x | 1.5 | x | -65.4 | x
Cc1ccc(Nc2nc(N)c([N+](=O)[O-])c(NCc3ccco3)n2)cc1C | 0.7 | 106.6 | -24.5 | 64.3* | 0.2 | 1.4
